Source: PubChem BioAssay AID1508600 (Functional Genomics Laboratory (NCATS/FGL), 2020)
The campaign covered roughly 53,000 sequences. About 3,700 (7%) were called active.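 The calls were made as follows: active = gene knockdowns whose robust z-score for IL-1 alpha signal is at least 2 or at most -2, so actives lie on both sides; inactive = the rest.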 This excerpt belongs to a sample that is enriched for actives.

Assay: Components of the Cytosolic LPS Sensing Pathway: Gene Identification via Genome-wide siRNA Screen;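 also: robust z of the log signal after scaling to non-targeting control siRNA wells of the plate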
Details: RAW264.7 macrophages, IL-1a HTRF, actives lie on both sides, screened at 100 nM (by protocol), cells primed 5 h with Pam3CSK4 first
Method in brief: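 Supernatant IL-1a by HTRF from RAW264.7 cells primed with Pam3CSK4 (5 hours) and transfected with LipidA (24 hour) after 48h siRNA knockdown at 100 nM; cell viability checked with CellTiter-Glo.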

z-score, active:
GGGCAGGGACAUUAGUCAUTT against Zfp106 2.88
GGGCUUGUAUCUACCAUGGTT against Strbp 2.18
CCGUGGAACUUAAAUAGUUTT against Pard6g 2.66
GGUCUUCAUCUGUCCAACUTT against Tmlhe -2.09
CCUGUCUGGACUUGUCUAATT against Ica1 -2.05
CCAGCAGCCUUCUAACUAUTT against Hnrnpa2b1 2.14
GGACUGAGAACCAAAGCUGTT against D630044L22Rik -3.15
GCCACACCAAUAGAAGUGUTT against Csnk1g3 -2.42
CGCAGCUUUCUAUACUGGCTT against Ngf 2.41
GGUUCUCCAAGGAAAGAGGTT against 2310002L09Rik 2.8
GCCUUUCUUCUGUCAAUGATT against Olfr281 2.38
GGGCACACCCAUGAAGACATT against Hnf1a 4.58
CCGAUUUCCACAUCUGUCATT against Fam104a -2.45
GGAAUUUUAUGCCAAGAAUTT against Hip1r -3.89
CGACCUAUUAGAGAGCAACTT against Zfp248 2.58
GCCACAUCAGAUGAAGUCCTT against Ppm1e -2.26
CCUUGCAGCAUCAGGACUUTT against Ascl2 4.06
GGAACUUGAACUAAAAAUGTT against Eaf1 2.5
CGAAUUCAUACCAGUGUGCTT against Ndufa10 2.84
GGAGGCUCUACUUUUGUAGTT against Olfr611 -2.16
GGAGCACAAUUCAAAUUCATT against Zbtb6 2.06

z-score, inactive:
GGUACAAACACGAUCAAGGTT against Aox4 0.654
GCACACUACAACGUAUCACTT against Stpg2 1.31
CGGUAUGAGUAGGAUCUCCTT against Cd83 -0.577
GGAGCUCUCAUCCUACUAUTT against Eif4ebp3 -0.0855
GGUUAAAUGUCGUUUAUACTT against Rasa3 0.308
GCAGAUGUACUCUAAGGGUTT against Adam23 1.17
GGGUCUACGAAGAAUAGGGTT against Cxcl14 0.744
GCCUUGACCUGAUUUCUACTT against Tas2r131 -0.525
GGAGCAUGAGGAUUACUGUTT against Trafd1 0.731
CCCGUUGCUUUAGAGCUCUTT against Dph2 0.912
GGAGCAGGAGAAAAUUUUGTT against Olfr437 -0.0124
GCCUUGUUUAUAUGCCCAATT against Olfr592 0.0232
AGAGAGAUAUUGUUCAUCATT against Psg22 0.11
GGUCACAUUUAAUGUCACATT against Itgam -0.789
GCCUCACUUUGACUGUCGCTT against Tpgs2 -0.289
GGUUAAAGUGUAUUUACAGTT against Fkbp14 0.124
GGCAGACAACGUGUCACCUTT against Aldh1a3 -0.883
GGAUUAUGAUUUGCCUGAUTT against 4932414N04Rik 1.05
GAUUGGAACUUGUGGAUCUTT against Defb8 0.424
GGAAGAAUUCUUGAAGAUGTT against Cetn4 1.13
GGACCUACAUAACAAGCUUTT against Thnsl2 1.83
CAGCUUGUGCUCGAGUAAATT against Gm3579 -1.14
GGAGAUGGUCUCAUUAAGCTT against Psmd13 -1.25
GGUCAGUCAACAUGAACUUTT against Acad9 0.0973
GGAUUUGGAUUUGGAUUUUTT against Tsc22d3 0.387
AGAAGAUACCGAUCAAGCGTT against Nsmce3 0.049
GCUUAAACCGCCUAUGUUCTT against Spcs1 0.782
GGUGCUGUAUUUGAUGUUATT against Nudt6 0.544
GGUCCUACAAAAAGAUGGATT against Mettl7b -0.536
CCCUCUGAACUAUAUGACUTT against Olfr700 -1.09
GGAGCCCAAAAAGAAGAAATT against Mrpl48 0.43
GGUGCUACUCCAGAUUGACTT against Tbc1d13 0.63
GAAAAAUCAUGAAGCCAUATT against Olfr203 -0.0109
GCCUAGCAAUGACUGGGAUTT against Sdhaf2 -0.635
GGAAAAGGCCAUGAAUAUATT against Mmel1 0.176
GGUCUGAGCUUCCAAUAACTT against Reep5 0.183
GGCGCAAAUACUUCUUCAUTT against Nrg1 0.533
GGCUUUAGAGAAAGAAGUATT against Med4 1
GCUCUGUGGACUUCUUGGATT against Znrf4 -0.687
GCUUAGAGCUUCAUAUAGCTT against Tlr12 -0.367
CCUAUUCCAUUGACAAUGATT against Tubb2a 0.286
CCUGAAGGGUCUGGCAAAATT against Zfp804a 0.66
GGAAACAGUAGAAGAUGAGTT against Fam220a 0.151
GGUACAACAAAAAUGUGACTT against Vmn1r73 -1.39
GGAGAUCAUGUCAAAAAAGTT against Ibtk -0.848
GCUACUCUCGCCUGUUACATT against Dcaf12 0.0053
GGAUAGCAAAUUCAUCACATT against Ptprg -0.214
GGACGUGUUCGGAAACCUATT against Psmc3ip 0.134
CGACUGGAAAAAGAUUGGGTT against Ttf1 -0.219
GCGAAAUCCUGGGCUACUCTT against Dyrk4 -0.32
CCUGGAACUUGUUGGAAGCTT against Igsf3 0.799
GGUGACUGUCCUGAACUAUTT against Prr5l 1.7
GGCUUCAUGCCUUAUCCACTT against Fam166a -0.314
GGAUAUUCUUCUUAAGCAGTT against Agbl5 -0.168
GGAGCUUUUAAGAAUGUGGTT against Ireb2 -1.57
GGCUCUCUGGCUUACUAAGTT against Mrpl37 1.09
GCCUAUUGUAGUGUUACAUTT against Cyp2c67 -0.887
GGAGAACAAAGAUUUCGUGTT against Lhfpl4 -0.897
CGAAACCUCUAAGAAGAUATT against Pole -0.264
CCUCUUAAAACAAUACCAATT against Olr1 1.37
CCUUGAAAAGUCUAAACGUTT against Tmod2 0.375
GGACCUAAAGAUAAUAAGUTT against Pex3 -0.481
GGGCUCAUUGCUAAAACACTT against Sgcg -0.221
GGUACCACCAUGCUAUGGUTT against Krtap19-9b 0.646
GGAGAAGGAUAGAGAUGGUTT against Phf5a -1.84
CGUGUGUUCCGGAAACAGATT against Tnfrsf11b -0.188
GGGUGAAGUAGGUGAAAAATT against H2-M10.6 -0.361
GCAUUGUGCUCAAAUCUGCTT against C1qtnf7 -0.168
GGCUGUGGAAUGACACCAATT against Sars2 -1.01
CCAGGUCGAACUUCUGUGCTT against Slc39a8 -0.82
GCAUUAGAACAAAGGAUGCTT against Rps19 0.278
GCGAUGAUGUGCUUAUGUCTT against Zfp341 0.735
CCUAGAAAUGAUUGUUGUUTT against Ncapg2 1.98
GGCAAUGAGACAAUUGUCATT against Cpe -0.638
GGGACUUAUGUCCAGGAAGTT against Agap3 -1.09
GGUACUGUUGCGCUUUGCUTT against Ciao3 1.47
GGUCCCAACGAAGAAACCATT against Cd55 0.475
GCAGUGAUCAGGUAAUGAATT against Igf2 0.431
GGAGAAGGAGCUGGAAACGTT against Cttn 0.645
GGACAGUUCGUGUUUGGUUTT against Wdfy2 0.0956
GCCAAUCUGGUGAUACUUCTT against Vmn1r71 -1.64
CCACUAAUAGUCGUAGAAUTT against Dand5 0.535
GGAGGGAGUAUCCAUGUCATT against Nr2c2 0.209
GGAGAUUCUGUGCAAUGCATT against Dnajc12 -0.0758
GGAAUCAAAGAUGGAGAGGTT against Galnt3 -0.409
CGGCGUAUGAGGAUUGGUUTT against Atp8b1 -0.739
GCACUCAAAUGGUAGAUUCTT against Socs6 -0.315
